In PubChem BioAssay:
Records with an inconclusive call do not appear. Activity calls are given as the source filed them.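 Rule for the calls, unless noted: active = viability at or below 10% of carrier control in both of two separate runs; inconclusive = viability at or below 10% in only one of the two runs; inactive = the rest.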

Experiments:
[1] = reducers of endogenous Her2 protein level, primary screen, SKBR3 breast tumor cells, AlphaScreen, ATP viability (AID 461;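 active = Her2 level under about 52% in both replicate screens, with viability over 70% of control, limit read from the data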;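 for Her2 level: lower value means less Her2 protein in the cells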;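 for viability: percent of carrier control wells set as 100% viability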); conditions: 18-24 h, measured here: SKBR3 viability, ATP luminescence, at 10 µM
[2] = target: Receptor tyrosine-protein kinase erbB-2 (Homo sapiens) (UniProt P04626); test: as above; conditions: 18-24 h, at 10 µM, stronger effect = lower value
[3] = SK-BR-3 cell growth inhibitors, pilot screen, 24 h, human (AID 572); conditions: SK-BR-3 viability, CellTiter-Glo luminescence, at 10 µM, stronger effect = lower value;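 note: compound exposure lasted between 18 and 24 h rather than exactly 24 h; 100% = carrier-treated control wells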
[4] = HUVEC growth inhibition – cell-based, human, primary screen (AID 575;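 active = viability at or below 30% in both replicate assays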;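 note: 100% = median of untreated cell wells with 0.1% DMSO on each plate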); conditions: HUVEC proliferation, CellTiter-Glo luminescence, 72 h; at 10 µM; stronger effect = lower value
[5] = growth inhibitors of H69AR lung tumor, primary screen, human, duplicate replicates (AID 580;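 active = viability at or under a set limit in both replicates, limit being median viability minus 3 SD, cut at about 48% in these data, passing the limit was not always enough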;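 note: 100% = mean luminescence of untreated wells and 0% = no signal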); conditions: H69AR lung tumor cells viability, ATP luminescence, 72 h; at 10 µM; stronger effect = lower value
[6] = reversal of MRP1-mediated doxorubicin resistance, pilot screen, H69AR cells, doxorubicin co-treatment (AID 601;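 active = viability loss from added drug above about 55%, and viability with drug at most 40%, in both replicates, limit read from the data, passing the limit was not always enough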); conditions: CellTiter-Glo, 72 h, at 10 µM; for differential viability (reversal): stronger effect = higher value
[7] = 384-well plate pilot, post-Golgi transport modulator project, inhibition of yeast transport mutant growth (AID 636; in the data active = inhibition above about 31%); conditions: absorbance 615 nm, about 18 h, stronger effect = higher value
[8] = growth suppression of yeast trafficking mutant, preliminary HTS, modulators of trafficking downstream of Golgi apparatus project, 1536-format plate, OD 615 nm (AID 637; in the data active = inhibition above about 30%); conditions: yeast transport mutant growth, absorbance 615 nm, 18 h; stronger effect = higher value
[9] = OD615 S. cerevisiae growth inhibition, permissive medium, pilot counter-assay, permissive growth control for S. cerevisiae lifespan shortening project (AID 705;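 active = growth inhibition above 25% in both replicates, a cutoff set 3 SD above the mean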); conditions: OD615, 24 h, at 10 µM, stronger effect = higher value
[10] = Restrictive medium S. cerevisiae growth inhibition, OD615, pilot screen of yeast lifespan reduction project, restrictive growth control (AID 706;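 active = growth inhibition above a set limit, 3 SD over mean compound inhibition, in both replicates, cut at about 43% in these data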;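 note: modified DeaD lifespan yeast strain shifted to restrictive glucose medium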); conditions: OD615, 48 h, at 10 µM, stronger effect = higher value
[11] = viability gain of MRP-1-high H69AR cells under doxorubicin, pilot screen, MRP-1 activator project, CellTiter-Glo, duplicate (AID 807;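 active = viability increase at or above a cutoff of the median across tested compounds plus 3 SD, cut at about 8.5% in these data, passing the limit was not always enough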;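 note: compound pretreatment 18-22 h then 72 h combined with doxorubicin; 0% = doxorubicin alone and 100% = vehicle without doxorubicin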); conditions: H69AR viability with doxorubicin, CellTiter-Glo luminescence; at 10 µM; stronger effect = higher value
[12] = growth suppression of beta-catenin knockout HCT116, pilot screen, human colon tumor cells (AID 823;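 active = cell viability at or below a set limit in both duplicate runs, the limit being the all-compound median minus 4 SD, cut at about 23% in these data, passing the limit was not always enough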;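 note: 0% = wells killed by 20 µM Hyamine and 100% = untreated DMSO cell wells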); conditions: CellTiter-Glo, 60 h, at 10 µM, stronger effect = lower value
[13] = growth suppression of PTEN-deleted HCT116, pilot screen, cell-based, HCT116 clonal line, CellTiter-Glo (AID 824;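 active = viability at or below 27.92% in each of two runs, the all-compound median minus 4 SD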;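 note: 0% = 20 µM Hyamine control and 100% = vehicle cell control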); conditions: 60 h, at 10 µM, stronger effect = lower value
[14] = inhibitors of the yeast RAM network, pilot screen, dse1pr::URA3 reporter, 5-FOA selection (AID 869;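 active = inhibition over a set limit, the all-compound mean plus 3 SD, in both replicate runs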;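 note: 0% = DMSO wells with no growth and 100% = 10 µM 1-NA-PP1 with full growth; RAM network block rescues cells from 5-FOA so hits raise OD615 growth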); conditions: S. cerevisiae dse1pr::URA3 5-FOA growth, OD615, 2 d; at 10 µM; stronger effect = higher value; strain carries analog-sensitive mutant Cbk1 kinase
[15] = RAM signaling pathway blockade in yeast – S. cerevisiae, Pdr1DBD-CYC8 efflux-inhibited sensitized strain, primary screen (AID 1298;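 active = RAM network inhibition above 8.4% in each of two replicates, 3 SD over the compound average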;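 note: 0% = DMSO untreated cells without growth and 100% = 10 µM 1-NA-PP1 full growth; higher means more yeast growth rescued from 5-FOA killing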); conditions: S. cerevisiae cbk1-as DSE1-URA3 strain, 5-FOA growth OD615, 2 d; at 50 µM; stronger effect = higher value
[16] = H69AR cells + 2 uM doxorubicin, measured here: viability with 2 uM doxorubicin, stronger effect = lower value
[17] = H69AR cells, compound alone cytotoxicity

Chain of Receptor tyrosine-protein kinase erbB-2 (Homo sapiens) (P04626 whole entry, looked up): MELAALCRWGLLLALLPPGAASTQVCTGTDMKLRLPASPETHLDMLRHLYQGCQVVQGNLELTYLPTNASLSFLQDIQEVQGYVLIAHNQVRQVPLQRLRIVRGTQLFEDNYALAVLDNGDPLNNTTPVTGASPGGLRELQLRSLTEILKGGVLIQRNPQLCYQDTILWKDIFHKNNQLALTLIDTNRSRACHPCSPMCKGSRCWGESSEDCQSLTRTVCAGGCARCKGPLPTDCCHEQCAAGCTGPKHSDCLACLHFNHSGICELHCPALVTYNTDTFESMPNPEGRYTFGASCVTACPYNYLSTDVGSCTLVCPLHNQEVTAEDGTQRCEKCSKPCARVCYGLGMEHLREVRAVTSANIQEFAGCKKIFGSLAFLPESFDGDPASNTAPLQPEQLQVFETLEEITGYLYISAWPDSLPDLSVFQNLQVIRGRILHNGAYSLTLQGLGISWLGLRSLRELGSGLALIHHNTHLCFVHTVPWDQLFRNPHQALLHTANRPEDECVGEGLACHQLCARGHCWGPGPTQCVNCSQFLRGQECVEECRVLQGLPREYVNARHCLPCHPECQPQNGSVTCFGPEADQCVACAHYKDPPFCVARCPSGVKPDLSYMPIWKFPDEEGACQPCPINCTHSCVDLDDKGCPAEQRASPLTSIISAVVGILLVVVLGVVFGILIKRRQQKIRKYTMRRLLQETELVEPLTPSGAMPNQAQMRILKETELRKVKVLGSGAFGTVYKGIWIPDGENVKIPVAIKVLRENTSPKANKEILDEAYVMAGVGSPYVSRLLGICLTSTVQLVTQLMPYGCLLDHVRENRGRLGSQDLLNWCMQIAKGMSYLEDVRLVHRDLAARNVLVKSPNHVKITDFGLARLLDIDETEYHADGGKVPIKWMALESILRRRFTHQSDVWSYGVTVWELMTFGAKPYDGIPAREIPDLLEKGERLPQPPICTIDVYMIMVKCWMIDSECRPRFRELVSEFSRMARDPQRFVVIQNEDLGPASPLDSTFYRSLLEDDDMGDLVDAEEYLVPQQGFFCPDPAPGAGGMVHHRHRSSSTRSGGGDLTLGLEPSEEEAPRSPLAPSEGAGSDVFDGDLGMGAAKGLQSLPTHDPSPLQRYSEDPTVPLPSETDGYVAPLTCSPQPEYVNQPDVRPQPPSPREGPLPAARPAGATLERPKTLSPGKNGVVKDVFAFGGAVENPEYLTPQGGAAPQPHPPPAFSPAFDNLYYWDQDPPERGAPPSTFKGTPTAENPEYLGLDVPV

SMILES	viability [1] [%]	Her2 level [2]	viability [3]	viability [4]	viability [5]	differential viability (reversal) ([6]; H69AR cells + 2 uM doxorubicin)	viability [6, 16] [%]	viability [6, 17] [%]	inhibition [7]	inhibition [8]	growth inhibition [9]	growth inhibition [10]	viability increase [11]	viability [12]	viability [13]	inhibition [14]	RAM network inhibition [15]
O=C1C2C3C=CC(C3)C2C(=O)N1c1cccc(N2C(=O)C3C4C=CC(C4)C3C2=O)n1 (stereo not drawn)	91	100% (inactive)	91% (inactive)	109% (inactive)	93.4% (inactive)	-4.17% (inactive)	97.6	93.4	-4.73% (inactive)	4.75% (inactive)	-12% (inactive)	-11.8% (inactive)	-0.89% (inactive)	104% (inactive)	104% (inactive)	3.84% (inactive)	5.46% (inactive)
O=C(NCCC1=CCCCC1)C1CCN(S(=O)(=O)c2cccc3cccnc23)CC1	104	96% (inactive)	104% (inactive)	89% (inactive)	97% (inactive)	-1.27% (inactive)	98.2	97	-2.27% (inactive)	-0.82% (inactive)	6.61% (inactive)	-0.115% (inactive)	4.13% (inactive)	93.3% (inactive)	91.6% (inactive)	0.885% (inactive)	1.51% (inactive)
CN(C)c1cc(NC(=O)CN2CCOCC2)c2ccccc2n1	110	100% (inactive)	110% (inactive)	90.2% (inactive)	85.8% (inactive)	0.73% (inactive)	85	85.8	-5.47% (inactive)	7.17% (inactive)	-12.2% (inactive)	-11% (inactive)	-1.8% (inactive)	100% (inactive)	99.4% (inactive)	-0.365% (inactive)	0.06% (inactive)
CCOC(=O)c1sc2nc(NC(=O)C3CCCCC3)sc2c1C	95.5	92.5% (inactive)	95.5% (inactive)	58.7% (inactive)	76.9% (inactive)	1.21% (inactive)	75.7	76.9	-0.4% (inactive)	-7.21% (inactive)	-4.09% (inactive)	-7.62% (inactive)	-0.22% (inactive)	89.1% (inactive)	95.2% (inactive)	3.21% (inactive)	4.73% (inactive)
CC(=O)N(c1ccc(Br)cc1)C1C=CS(=O)(=O)C1 (stereo not drawn)	100	96% (inactive)	100% (inactive)	87.9% (inactive)	88.8% (inactive)	4.71% (inactive)	84.1	88.8	-5.33% (inactive)	1.5% (inactive)	-6.33% (inactive)	-16.4% (inactive)	-0.84% (inactive)	107% (inactive)	96% (inactive)	2.17% (inactive)	-0.25% (inactive)
CCc1cc(=O)n2[nH]c(C)c(-c3ccccc3OC)c2n1	80.5	106% (inactive)	80.5% (inactive)	91.3% (inactive)	100% (inactive)	5.22% (inactive)	95	100	0.13% (inactive)	-6.83% (inactive)	-1.09% (inactive)	0.365% (inactive)	-3.04% (inactive)	98.6% (inactive)	105% (inactive)	2.31% (inactive)	1.78% (inactive)
Cc1cc(C)nc(/N=C2\NC(=O)CC(C(=O)O)N2c2ccc(Cl)cc2)n1 (stereo not drawn)	106	100% (inactive)	106% (inactive)	88.7% (inactive)	96% (inactive)	3.08% (inactive)	92.9	96	-6.53% (inactive)	5.17% (inactive)	0.655% (inactive)	5.68% (inactive)	1.08% (inactive)	99.5% (inactive)	102% (inactive)	1.93% (inactive)	3.63% (inactive)
CCOC(=O)N1CCC(NC(=O)C2CCN(S(=O)(=O)c3cccc4cccnc34)CC2)CC1	90.5	97.5% (inactive)	90.5% (inactive)	97.6% (inactive)	94.8% (inactive)	-6.25% (inactive)	101	94.8	-3.07% (inactive)	-3.33% (inactive)	-5.04% (inactive)	3.31% (inactive)	0.29% (inactive)	91.4% (inactive)	92.9% (inactive)	1.02% (inactive)	1.81% (inactive)
O=P(O)(CCc1ccccc1)CN1CCCCC1	106	106% (inactive)	106% (inactive)	102% (inactive)	95.5% (inactive)	3.43% (inactive)	92	95.5	7.97% (inactive)	-1.97% (inactive)	-2.51% (inactive)	-11.9% (inactive)	-0.92% (inactive)	102% (inactive)	98.8% (inactive)	2% (inactive)	1.24% (inactive)
